Results on 17 molecules are retold here after PubChem BioAssay (NCATS).

SMILES strings stand for the structures. Results filed as inconclusive are left out. Where a call stands in place of a potency, no number is given. Calls of active or inactive are those of the source. The call rests on the fitted dose curve; in most records, active means well fitted cell-killing curve with a large enough effect; inconclusive means small, poorly fitted or top-dose-only effect, or effect the other way; inactive means flat fitted curve, though single readings scatter.

The test system of the test is CASKI. Briefly: Primary qHTS to identify gynecologic anti-cancer compounds using libraries of approved drugs and bioactive compounds (AID 1345084). Further: nearly all actives have a fitted effect of over 55% in size. Particulars: Gynecologic cancer cell panel viability, ATPlite luminescence, 48 h; series mostly up to 57.5 µM. In short, it runs like this:
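Cells, 1,000 per well, plated 16 h, then exposed 48 h at 37 C to compounds. Viability by ATPlite luminescence after 15 min at room temperature.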
On the technique in general: In qHTS, concentration-response curves come from the screen itself.
For the molecule `CCCN[C@H]1CCc2nc(N)sc2C1`, the Potency entry was “inactive”.
Turning to `CCOCC(O)COc1ccc(NC(=O)CC[S+](C)C)cc1` (configuration not stated), the Potency entry was “inactive”.
Next, `COc1cc(NS(=O)(=O)c2ccc(N)cc2)nc(OC)n1`: “inactive”; `O=C(N[C@H](CO)[C@H](O)c1ccc([N+](=O)[O-])cc1)C(Cl)Cl`: “inactive”; `CCCc1cc(C(N)=S)ccn1`: “inactive”.
The same measure for `O=C(O)c1cn(C2CC2)c2cc(N3CCNCC3)c(F)cc2c1=O`: “inactive”; for `O=C(O)CCn1c2c(c3ccccc31)C[C@H](NS(=O)(=O)c1ccc(F)cc1)CC2`: “inactive”; for `Cc1noc(NS(=O)(=O)c2ccc(N)cc2)c1C`: “inactive”.
Next, `CCn1cc(C(=O)O)c(=O)c2cc(F)c(N3CCN(C)CC3)cc21`: “inactive”.
For the molecule `O=C(O)CSCC(=O)NC1CCSC1=O` (configuration not stated), the Potency entry is “inactive”.
With `CN(C)CCc1c[nH]c2ccc(CS(=O)(=O)N3CCCC3)cc12`, the Potency entry is “inactive”.
The same measure for `CO[C@@H]1[C@@H](OC(N)=O)[C@@H](O)[C@H](Oc2ccc3c(O)c(NC(=O)c4ccc(O)c(CC=C(C)C)c4)c(=O)oc3c2C)OC1(C)C`: “inactive”; for `CCOc1cc(N)c(Cl)cc1C(=O)NCC1CN(Cc2ccc(F)cc2)CCO1` (configuration not stated): “inactive”; for `CCC(=O)O[C@]1(C(=O)SCF)[C@H](C)C[C@H]2[C@@H]3C[C@H](F)C4=CC(=O)C=C[C@]4(C)[C@@]3(F)[C@@H](O)C[C@@]21C`: “inactive”.
The same measure for `Cc1oc(=O)oc1CN1CCN(c2cc3c(cc2F)c(=O)c(C(=O)O)c2n3C(C)S2)CC1` (configuration not stated): “inactive”; for `C[C@@H](CN1CC(=O)NC(=O)C1)N1CC(=O)NC(=O)C1`: “inactive”; for `OC(Cn1cncn1)(Cn1cncn1)c1ccc(F)cc1F`: “inactive”.
